NSD2 HMT inh = NSD2 histone methyltransferase inhibitors, primary screen, biochemical, AlphaScreen, single concentration, set 2; 310,000 compounds, 0.54% hits; NSD2 peptide methylation, 120 min; inhibition, % at 12.5 µM; Histone-lysine N-methyltransferase NSD2 (Homo sapiens), O96028; AID 743445, 2014; in the data active means inhibition above about 50%
CDK5 p35 inh = inhibitors of human CDK5/p35 kinase, primary screen, biochemical, single concentration; Cyclin-dependent kinase 5 (Homo sapiens) + Cyclin-dependent kinase 5 activator 1 (Homo …; Recombinant CDK5/p35, ADP-Glo luminescence, 60 min; inhibition, % at 10 µM; 330,000 compounds, 0.01% hits;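 active means highest replicate inhibition of at least 50% and at least 75% of replicates reaching 50%; inconclusive means only one of the two criteria met; inactive means both criteria failed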
CASP6 VEID inh = human caspase-6 inhibitors, primary screen, biochemical, VEID-R110 fluorescence, single point, set 2; AID 686996, 2013; 350,000 compounds, 0.53% hits; inhibition, % at 12.5 µM; purified caspase-6, Z-VEID-R110 cleavage fluorescence; P55212;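 active means mean inhibition across replicates at least about 35%, with every replicate also reaching that limit, limit read from the data; inconclusive means only one of the two criteria met; inactive means neither criterion met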
Glyco luc inh = increase of ERlucT glycosylation luciferase signal, primary screen, N-linked glycosylation inhibitor project, D54 ERlucT cells, luminescence, set 2; D54 ERlucT glycosylation luciferase reporter, 24 h; percent of 100 nM tunicamycin response; reporter increase, % at 12.5 µM; 360,000 compounds, 0.23% hits; AID 588692, 2011;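 active means mean luciferase reporter signal, scaled so untreated is 0 and the glycosylation-blocking control 100, at or above a set limit in every replicate; inconclusive means mean reaches the limit but not every replicate does; inactive means mean below the limit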;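 further: luciferase carries N-glycosylation sites so blocking glycosylation raises the light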
ALR inh = inhibitors of human ALR sulfhydryl oxidase, primary screen, biochemical, H2O2 detection, HRP-luminol luminescence, single point. 290,000 compounds, 3.8% hits. FAD-linked sulfhydryl oxidase ALR (Homo sapiens), P55789. inhibition, % (no concentration beside the values). AID 485317, 2010. purified ALR, DTT oxidation;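 active means mean replicate inhibition above about 79%, with every replicate also reaching it, limit read from the data; inconclusive means only one of the two criteria met; inactive means mean below limit and not every replicate reaching it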
Target sequence (P55789 whole entry, looked up): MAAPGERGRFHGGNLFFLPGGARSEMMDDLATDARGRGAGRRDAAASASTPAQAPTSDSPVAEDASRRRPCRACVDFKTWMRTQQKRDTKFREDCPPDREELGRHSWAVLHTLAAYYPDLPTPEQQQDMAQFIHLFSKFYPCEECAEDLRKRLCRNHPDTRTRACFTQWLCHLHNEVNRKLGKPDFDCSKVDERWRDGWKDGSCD
SUMO Mot1 rescue = yeast Mot1-301 growth rescue at high temperature, primary screen, SUMOylation pathway inhibitor project, S. cerevisiae, ATP luminescence, 38.5C. S. cerevisiae Mot1-301 growth rescue; percent above DMSO median, 100 means doubled. growth rescue, % at 18.8 µM. 320,000 compounds, 1% hits. AID 2716, 2010;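 active means every valid replicate shows activation above 250% relative to neutral control wells; inactive means the rest, any valid replicate at or below 250%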
Numbers stand for hits; 0 = inactive; ? = inconclusive; - = not tested or not shown. This is a sample that favours compounds with a hit; in the whole collection about 3.9% have one here.

SMILES	NSD2 HMT inh	CDK5 p35 inh	CASP6 VEID inh	Glyco luc inh	ALR inh	SUMO Mot1 rescue
O=C(N/N=C/c1coc2ccccc2c1=O)c1cc(Br)ccc1O	0	0	43	0	0	0
O=C(Nc1cccc(Cl)c1)O/N=C\c1ccncc1	0	0	0	0	0	0
O=C(CCC(=O)N1CCCC(Nc2ccccc2)C1)c1ccc(F)cc1 (stereo unspecified)	0	0	0	0	99	0
COc1ccc(-c2nn(-c3ccccc3)cc2C(=O)Nc2cccc(C(=O)O)c2)cc1[N+](=O)[O-]	0	0	67	0	0	0
O=C(N[C@@H]1C=C[C@H](CC(=O)N2CCN(c3ccccc3)CC2)O[C@H]1CO)c1ccncc1	-	-	0	-	-	-
O=C(C[C@H]1C[C@H]2c3cc(NC(=O)NC4CCCCC4)ccc3O[C@H]2[C@@H](CO)O1)NCc1cccnc1	-	-	0	-	-	-
Cc1cc(=O)n(-c2ccc(O)cc2)[nH]1	0	0	-	0	99	0
O=C(C[C@@H]1CC[C@H]2[C@@H](COC[C@@H](O)CN2S(=O)(=O)c2ccccc2)O1)N1CCc2ccccc2C1	-	-	0	-	-	-
O=C(Nc1ccc(NC(=O)C2CCCCC2)nc1)c1ccccn1	0	0	-	0	98.5	0
CC(C)(C)c1ccc(C(=O)c2c[nH]c(C(=O)NCCCn3ccnc3)c2)cc1	0	0	-	0	0	324
C[C@@H]1CN([C@H](C)CO)C(=O)c2cc(C#C[C@@H](C)O)cnc2O[C@@H]1CN(C)Cc1ccccn1	-	-	0	-	-	-
Cn1cnc([N+](=O)[O-])c1Sc1nc2ccccc2[nH]1	0	-	0	29	99	0
COc1ccccc1/C=C/C(=O)c1ccccc1	0	0	0	0	0	0
COc1cccc(C=C(C#N)C(=O)c2ccccc2)c1	0	-	0	0	-	-
COc1ccc(-c2c3c(=O)n(C)c(=O)n(C)c3cn2-c2ccc(O)cc2)cc1	0	0	0	0	89.1	0
O=c1[nH]c(=S)[nH]c2scc(-c3ccc(Br)cc3)c12	0	0	0	0	0	0
O=C1CC(c2ccc(O)c(O)c2)Oc2c1ccc(O)c2O (stereo unspecified)	-	0	75	0	98	0
[N-]=[N+]=CC(=O)C(c1ccccc1)(c1ccccc1)c1ccccc1	-	0	0	0	-	0
CCn1c(CN(C)c2ccccc2)nc2ccccc21	0	0	0	0	98	0
CCCC(=O)Nc1sc(C(=O)Nc2cccc(N)c2)c(C)c1C(=O)OC	0	0	0	0	98	0
C=CCN(CC=C)Cc1cc(=O)oc2ccc3ccccc3c12	-	-	0	0	-	-
C[C@@H]1CN([C@@H](C)CO)C(=O)c2cccc(NS(=O)(=O)c3ccccc3)c2O[C@@H]1CN(C)CC1CCCCC1	-	-	0	-	-	-
O=C(CSc1c2c(nc3ccc(Cl)cc13)CCCC2)NCCCN1CCOCC1	0	0	-	0	98	0
N#Cc1sc2nc(N3CCCCC3)c3c(c2c1N)CCCC3	0	0	-	0	98.3	0
Cc1cc(N2C(=O)C=CC2=O)c([N+](=O)[O-])cc1C	-	0	-	0	0	0
COc1ccc(C[C@H]2c3cc(O)c(OC)cc3CC[N+]2(C)[O-])cc1O (stereo partly specified)	-	0	0	0	95	0
CCNC(=S)Nc1ccc(N2CCCCC2)cc1	0	0	0	0	99	0
COC(=O)C1CCN(S(=O)(=O)Cc2ccccc2Cl)CC1	0	0	0	0	0	0
